# In PubChem BioAssay (EPA / NIEHS):
# The source made the active and inactive calls. How the source made its calls: active means hit-call score of the fitted dose curve at least 0.9, where 1 is the maximum; inactive means score below 0.9.
# Assay: ATG_M_32_CIS: Attagene CIS-FACTORIAL HepG2 Assay for M32 Transcription Factor (Internal Marker) (AID 2282949);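 further: background control marker of the multiplexed CIS panel rather than a real target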
# Settings: HepG2 Attagene cis-factorial M32 reporter, mRNA; actives raise or lower the signal
# Protocol: ATG_CIS is a cell-based, multiplexed-readout assay that uses HepG2, a human liver cell line, with measurements taken at 24 hours after chemical dosing in a 24-well plate.ATG_M_32_CIS is one of 52 assay component(s) measured or calculated from the ATG_CIS assay. It is designed to make measurements of mRNA induction, a form of inducible reporter, as detected with fluorescence intensity signals by Reverse transcription polymerase chain reaction (RT-PCR) and Capillary electrophoresis technology.Data from the assay component ATG_M_32_CIS was analyzed into 1 assay endpoint. This assay endpoint, ATG_M_32_CIS, was analyzed with bidirectional fitting relative to DMSO as the negative control and baseline of activity. Using a type of inducible reporter, measures of mRNA for gain or loss-of-signal activity can be used to understand the background control at the transcription factor-level as they relate to the gene . Furthermore, this assay endpoint can be referred to as a secondary readout, because this assay has produced multiple assay endpoints where this one serves a background control function. To generalize the intended target to other relatable targets, this assay endpoint is annotated to the background measurement intended target family, where the subfamily is internal marker.
# Human liver HepG2 cells are transiently transfected with multiple reporter transcription units (MRTUs) in 6-well plates using FuGene 6 reagent (Roche; 3 ml FuGene/1 mg DNA). The MRTU constructs are regulated by a cis-regulating element (promoter). […] A major difference between the CIS and TRANS system is that in CIS activities of endogenous TFs are measured, whereas the TRANS assay evaluates changes in activities of exogenous, chimeric NR-Gal4 proteins. […] At the end of 24 hour incubation, total RNA was isolated using TriZol reagent (Invitrogen). The isolated RNA is then reverse-transcribed using oligo(dT) primer and Mo-MLV reverse transcriptase (Invitrogen) with DNAse I (Ambion) treatment for 30 min. The one-tenth of the produced cDNA was amplified by PCR using Taq DNA polymerase (Invitrogen) and two reporter sequence-specific primers. The PCR products were fluorescently labeled by primer extension with 6-arboxyfluorescein (6-FAM) 5'-labeled reporter sequence-specific primer (2 min at 95 C, 20 s at 68 C and 10 min at 72 C) and these products were digested with 5U of HpaI (New England Biolabs) for 2h at 37 C. The fragments were purified using Qiaquick PCR columns (Qiagen), analyzed on an ABI 3130xL genetic analyzer (Applied Biosystems) with peak positions identified by using a set of X-rhodamine (ROX)-labeled MapMarker1000 molecular weight standards (BioVentures). The raw capillary electrophoresis data was processed using Attagraph software (Attagene).
SMILES,outcome,AC50
Cc1occc(=O)c1O,inactive,–
CCCCCCCC(=O)OC,inactive,–
C=CCc1ccc(OC)c(OC)c1,inactive,–
Nc1nc(=S)c2[nH]cnc2[nH]1,inactive,–
c1ccc2occc2c1,inactive,–
Cc1cn([C@H]2C=C[C@@H](CO)O2)c(=O)[nH]c1=O,inactive,–
CC(C)OC(=O)C(C)(C)Oc1ccc(C(=O)c2ccc(Cl)cc2)cc1,inactive,–
CCCC(=O)O,inactive,–
Cc1cc(Cc2ccc(N)c(C)c2)ccc1N,inactive,–
CC(C)(C)c1ccccc1,inactive,–
C=CCCCCCCCCCCCC,inactive,–
O=NO,inactive,–
CCCCC(CC)CO (stereo not given),inactive,–
O=C(O)CN(CC(=O)O)CC(=O)O,inactive,–
Oc1ccccc1O,inactive,–
C/C=C/C=C/C(=O)O,inactive,–
CCCCc1nc2cccnc2n1Cc1ccc(-c2ccccc2-c2nnn[nH]2)cc1,inactive,–
CC(C)(O)c1ccc(CNC(=O)c2cccnc2Oc2ccc(F)cc2)cc1,inactive,–
CC1(C)C(=O)NC(=O)N1CO,inactive,–
O=C(O)c1[nH]n(-c2ccc(S(=O)(=O)O)cc2)c(=O)c1N=Nc1ccc(S(=O)(=O)O)cc1,inactive,–

SMILES,outcome,AC50
C/C=C/c1ccc(OC)cc1,inactive,–
NC=O,inactive,–
NC1CCCCC1,inactive,–
Cc1ccc(C(C)(C)C)c(O)c1,inactive,–
COC(=O)CCC(=O)OC,inactive,–
COC(=O)[C@H]1[C@H]2C[C@@H]3c4[nH]c5cc(OC)ccc5c4CCN3C[C@H]2C[C@@H](OC(=O)c2cc(OC)c(OC)c(OC)c2)[C@@H]1OC,inactive,–
O=C1CCCCC1,inactive,–
CC(=O)S[C@H](C(=O)N[C@H]1Cc2ccccc2[C@H]2CCC[C@@H](C(=O)O)N2C1=O)C(C)C,inactive,–
O=C1O[C@H]([C@H](O)CO)C(O)=C1O,inactive,–
CC(C)c1cccc(C(C)C)c1NC(=O)NS(=O)(=O)c1cc(C(C)(C)O)co1,inactive,–
CN(C)C(=O)NC1(c2ccccc2)CCN(CC[C@@]2(c3ccc(F)c(F)c3)CN(C(=O)c3ccccc3)CCO2)CC1,inactive,–
O=C1c2c(O)cccc2Cc2cccc(O)c21,inactive,–
CC(=O)OC1CC(C)OC(C)O1 (stereo not given),inactive,–
O=C1NC(=O)C(c2ccccc2)(c2ccccc2)N1,inactive,–
CC(=O)O,inactive,–
C#CC(O)C(CC)CCCC (stereo not given),–,157 µM (active)
Nc1nc(Cl)nc2c1ncn2[C@H]1C[C@H](O)[C@@H](CO)O1,inactive,–
COC(=O)CCCC(=O)OC,inactive,–
CCCCC(CC)COC(=O)CCCCCCCC(=O)OCC(CC)CCCC (stereo not given),inactive,–
Cc1c(C)c2c(c(C)c1O)CCC(C)(COc1ccc(CC3SC(=O)NC3=O)cc1)O2 (stereo not given),inactive,–
